Results taken from PubChem BioAssay (NCI).
“And” between values parts separate entries of the source, which are not always exact repeats. Equal values may be shown once. Compounds without any hit were thinned out: in the full panel of roughly 83,000, 20% have a hit.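 For each line, cells grew in 96-well plates with the test compound present at a single concentration for 48 hours.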 The source made the active and inactive calls. How the source made its calls: active means growth percent below 10; inactive means the rest.

Experiments:
Experiment in all cases: NCI-60 one-dose screen, 48 h (100 = growth as untreated, 0 = no growth, -100 = all killed)
Conditions in all cases: 10 µM unless noted
[1] = system: NCI-H226 lung
[2] = system: NCI-H322M lung
[3] = system: HOP-62 NSCLC
[4] = system: NCI-H460 lung
[5] = system: NCI-H522 lung
[6] = system: A549/ATCC NSCLC
[7] = system: 786-0 renal
[8] = system: COLO 205 colon
[9] = system: DU-145 prostate
[10] = system: K-562 leukemia
[11] = system: MALME-3M melanoma
[12] = system: MDA-MB-231 breast
[13] = system: RXF 393 renal
[14] = system: SF-268 CNS
[15] = system: SF-295 CNS
[16] = system: SF-539 CNS
[17] = system: UACC-257 melanoma
[18] = system: M14 melanoma
[19] = system: HOP-92 NSCLC

SMILES | growth [1] | growth [2] | growth [3] | growth [4] | growth [5] | growth [6] | growth [7] | growth [8] | growth [9] | growth [10] | growth [11] | growth [12] | growth [13] | growth [14] | growth [15] | growth [16] | growth [17] | growth [18] | growth [19]
O=c1c2ccccc2nc(-c2ccccc2Cl)n1-c1nnc(C(F)(F)F)s1 | 42.9% (inactive) | 17.6% (inactive) | 58.7% (inactive) | 24.7% (inactive) | -23.4% (active) | 37.3% (inactive) | 22.4% (inactive) | 43.6% (inactive) | 56.8% (inactive) | 11.4% (inactive) | -11.5% (active) | 52.3% (inactive) | 38.9% (inactive) | 38.8% (inactive) | 12% (inactive) | 19.7% (inactive) | 30% (inactive) | 35.1% (inactive) | 
C[C@@]12CCCc3coc(c31)C(=O)c1cc3c(cc12)C(=O)C1=C(NCCS1(=O)=O)C3=O | 7.87% (active) | -6.28% (active) | -9.65% (active) | 0.0882% (active) | -55.6% (active) | -10.7% (active) | 6.38% (active) | -78.1% (active) | -91.8% (active) | -38.6% (active) | -98.2% (active) | -23.7% (active) | 6.73% (active) | -1.36% (active) | 2.57% (active) | -63.4% (active) | -94.2% (active) | -80.9% (active) | -30.6% (active)
CC[C@H](C)[C@H](NC(=O)[C@H]1CCCCN1C)C(=O)N(C)[C@H](C[C@@H](OC(C)=O)c1cccc(C(=O)N[C@@H](Cc2ccccc2)C[C@H](C)C(=O)OC)n1)C(C)C | 23.3% (inactive) | 40.3% (inactive) | 3.61% (active) | 7.06% (active) | -11.6% (active) | 10.5% (inactive) | 14.5% (inactive) | -71.6% (active) | 2.8% (active) | 5.5% (active) | 66.7% (inactive) | 2.42% (active) | 13.1% (inactive) | 13.9% (inactive) | 2.21% (active) | -14% (active) | 47.6% (inactive) | -8.11% (active) | -0.87% (active)
O=C1NC(=O)C(=C/C=C/c2ccccc2)C(=O)N1 | 62.7% (inactive) | 97% (inactive) | 48.2% (inactive) | 33.1% (inactive) | 6.24% (active) | 80.2% (inactive) | -25.4% (active) | -47.1% (active) |  | 8.24% (active) | -4.86% (active) | 3.87% (active) | -91.5% (active) | 30% (inactive) | 97.8% (inactive) | 27.4% (inactive) | 38.7% (inactive) | -20.5% (active) | 92.8% (inactive)
COC(=O)C1=CCCN(C)C1 | 100% (inactive) and 101% (inactive) | 96.2% (inactive) and 82.7% (inactive) | 109% (inactive) | 110% (inactive) and 106% (inactive) | 96.8% (inactive) and 73.1% (inactive) | 101% (inactive) | 100% (inactive) and 101% (inactive) | 114% (inactive) and 121% (inactive) | 111% (inactive) and 112% (inactive) | 93.2% (inactive) and 104% (inactive) | 96.2% (inactive) and 109% (inactive) | 115% (inactive) and 107% (inactive) | 102% (inactive) and 106% (inactive) | 116% (inactive) and 104% (inactive) | 97.9% (inactive) and 98.3% (inactive) | 103% (inactive) and 109% (inactive) | 96.8% (inactive) | 98% (inactive) and 100% (inactive) | 76.9% (inactive)
C(=NC1CCCCC1)=NC1CCCCC1 | 103% (inactive) and 57% (inactive) | 117% (inactive) and 99.1% (inactive) | 109% (inactive) and 86.8% (inactive) | 107% (inactive) and 100% (inactive) | 91.8% (inactive) and 85.2% (inactive) | 111% (inactive) and 87% (inactive) | 104% (inactive) and 87.1% (inactive) | 115% (inactive) and 88.6% (inactive) | 107% (inactive) and 97.9% (inactive) | 97.8% (inactive) and 69% (inactive) | 108% (inactive) and 53.2% (inactive) | 97.2% (inactive) and 88.3% (inactive) | 109% (inactive) and 94.6% (inactive) | 108% (inactive) and 88.2% (inactive) | 87% (inactive) | 101% (inactive) and 97.7% (inactive) | 133% (inactive) and 44.3% (inactive) | 115% (inactive) and 87.1% (inactive) | 92.8% (inactive) and 62.3% (inactive)
COc1cc2c(cc1OC)[C@@H]1C(=O)c3ccc4c(c3O[C@@H]1CO2)C[C@H](C(C)C)O4 | 62.8% (inactive) | 82.1% (inactive) | 63.6% (inactive) | 51.5% (inactive) | 30.5% (inactive) | 65.5% (inactive) | 60.2% (inactive) | 82.4% (inactive) | 85.5% (inactive) | 19.9% (inactive) | 56.5% (inactive) | 78.3% (inactive) | 102% (inactive) | 79.7% (inactive) | 18.6% (inactive) | 70.7% (inactive) | 58% (inactive) | 75.4% (inactive) | 57.3% (inactive)
NC(=O)c1c(Br)c(Br)c(Br)c(Br)c1C(=O)O (tested in a mixture with another compound) | 99.8% (inactive) and 98.4% (inactive) | 105% (inactive) and 114% (inactive) | 124% (inactive) and 103% (inactive) | 111% (inactive) | 93% (inactive) and 99.3% (inactive) | 102% (inactive) and 98% (inactive) | 109% (inactive) and 104% (inactive) | 113% (inactive) and 104% (inactive) | 112% (inactive) and 108% (inactive) | 80.6% (inactive) and 79.6% (inactive) | 102% (inactive) and 91.1% (inactive) | 87.5% (inactive) and 94.2% (inactive) | 106% (inactive) and 112% (inactive) | 97.7% (inactive) and 100% (inactive) |  | 97.2% (inactive) and 98.4% (inactive) | 98.7% (inactive) and 105% (inactive) | 97.1% (inactive) and 107% (inactive) | 85.8% (inactive) and 86% (inactive)
CN1CCC2(CC1)C(C#N)C(=O)NC(=O)C2C#N (stereo unspecified) | 96.1% (inactive) |  | 94.3% (inactive) | 106% (inactive) | 110% (inactive) | 95.9% (inactive) | 104% (inactive) | 109% (inactive) | 112% (inactive) | 94.5% (inactive) | 107% (inactive) | 101% (inactive) | 104% (inactive) | 107% (inactive) | 94.1% (inactive) | 94.9% (inactive) | 90.7% (inactive) | 107% (inactive) | 109% (inactive)
CC(=O)Cc1ccc2c(c1)OCO2 | 104% (inactive) | 113% (inactive) | 102% (inactive) | 109% (inactive) | 96.1% (inactive) | 96% (inactive) | 109% (inactive) | 117% (inactive) | 111% (inactive) | 116% (inactive) | 116% (inactive) | 89.1% (inactive) | 115% (inactive) | 98.3% (inactive) | 109% (inactive) | 95.4% (inactive) | 104% (inactive) | 105% (inactive) | 110% (inactive)
CCCCOCCOP(=O)(OCCOCCCC)OCCOCCCC | 90.6% (inactive) |  | 91.6% (inactive) | 99.3% (inactive) | 100% (inactive) |  | 110% (inactive) | 105% (inactive) | 115% (inactive) | 88.3% (inactive) | 111% (inactive) | 99% (inactive) | 100% (inactive) | 98.5% (inactive) | 103% (inactive) | 99.6% (inactive) |  | 106% (inactive) | 111% (inactive)
O=C1CN2CCC1CC2 | 96.8% (inactive) | 99.3% (inactive) | 93.5% (inactive) | 115% (inactive) | 90.3% (inactive) | 92.7% (inactive) | 88.9% (inactive) | 116% (inactive) | 103% (inactive) | 93.9% (inactive) | 102% (inactive) | 108% (inactive) | 111% (inactive) | 99% (inactive) | 99.9% (inactive) | 97.8% (inactive) | 109% (inactive) | 104% (inactive) | 106% (inactive)
